ChEMBL document CHEMBL3988442, “University of Dundee, Small-Polar-MMV Screening Library” (2021)
For some of these results: Measured potencies and affinities stand elsewhere.

What was measured:
Parameters in all cases: scale not given: direction of the effect not stated beside the values
[1] = biological target: Protein translocase subunit SecA (Escherichia coli (strain K12)) (UniProt P10408); assay: Assay to Identify E. coli SecA ATPase Inhibitors; assay type: functional; conditions: 30 µM
[2] = biological target: T1, Ubiquitin-activating enzyme e1, putative (Leishmania donovani (strain BPK282A1)) (UniProt E9BSI1); assay: Leishmania donovani Ubiquitin Activating Enzyme (LdE1); assay type: functional; conditions: 30 µM
T1 sequence (whole entry): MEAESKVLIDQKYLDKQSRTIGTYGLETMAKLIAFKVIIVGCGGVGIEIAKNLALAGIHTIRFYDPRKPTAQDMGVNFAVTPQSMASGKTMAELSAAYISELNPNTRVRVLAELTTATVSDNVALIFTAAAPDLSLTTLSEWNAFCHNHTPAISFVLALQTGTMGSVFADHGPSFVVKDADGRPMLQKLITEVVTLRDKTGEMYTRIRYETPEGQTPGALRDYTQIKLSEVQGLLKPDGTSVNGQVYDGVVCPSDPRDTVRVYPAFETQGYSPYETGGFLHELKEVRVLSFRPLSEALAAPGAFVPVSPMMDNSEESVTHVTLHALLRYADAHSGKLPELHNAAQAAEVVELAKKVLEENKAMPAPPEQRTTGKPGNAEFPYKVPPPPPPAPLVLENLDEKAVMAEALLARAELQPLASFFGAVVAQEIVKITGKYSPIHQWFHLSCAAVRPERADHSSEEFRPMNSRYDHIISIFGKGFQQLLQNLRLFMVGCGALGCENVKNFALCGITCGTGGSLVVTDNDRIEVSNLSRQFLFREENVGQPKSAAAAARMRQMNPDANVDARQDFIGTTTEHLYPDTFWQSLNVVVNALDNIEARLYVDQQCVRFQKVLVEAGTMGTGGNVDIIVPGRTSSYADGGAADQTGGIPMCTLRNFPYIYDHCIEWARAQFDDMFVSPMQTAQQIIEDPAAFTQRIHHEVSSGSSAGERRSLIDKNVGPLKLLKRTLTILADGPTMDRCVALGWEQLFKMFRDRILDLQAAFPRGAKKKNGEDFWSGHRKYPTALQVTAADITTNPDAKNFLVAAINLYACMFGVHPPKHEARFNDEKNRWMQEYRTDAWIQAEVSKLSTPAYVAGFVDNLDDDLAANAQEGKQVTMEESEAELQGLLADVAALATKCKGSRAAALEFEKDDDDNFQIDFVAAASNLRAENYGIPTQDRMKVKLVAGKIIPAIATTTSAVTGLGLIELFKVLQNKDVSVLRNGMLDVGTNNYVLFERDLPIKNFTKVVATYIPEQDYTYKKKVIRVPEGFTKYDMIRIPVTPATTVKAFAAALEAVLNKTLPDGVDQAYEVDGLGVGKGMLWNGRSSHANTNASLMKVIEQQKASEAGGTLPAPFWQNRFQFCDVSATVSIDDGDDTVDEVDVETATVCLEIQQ

[3] = biological target: AMP-activated protein kinase, AMPK (Homo sapiens) (UniProt P54646+O43741+P54619+Q9UGJ0+Q9Y478+Q13131+Q9UGI9); assay: AMP-dependent Kinase enzyme assay. An in vitro enzyme assay that detects ADP turnover that is directly proportional to AMPK activity. This uses naive AMPK that is activated during the assay with MK-8722; assay type: functional; conditions: 30 µM
[4] = biological target: Sialic acid-binding Ig-like lectin 9 (Homo sapiens) (UniProt Q9Y336); assay: Hs-Siglec9 ALPHAscreen SOP 20170721; conditions: 10 µM
Sequence of Sialic acid-binding Ig-like lectin 9 (Homo sapiens) (Q9Y336 whole entry): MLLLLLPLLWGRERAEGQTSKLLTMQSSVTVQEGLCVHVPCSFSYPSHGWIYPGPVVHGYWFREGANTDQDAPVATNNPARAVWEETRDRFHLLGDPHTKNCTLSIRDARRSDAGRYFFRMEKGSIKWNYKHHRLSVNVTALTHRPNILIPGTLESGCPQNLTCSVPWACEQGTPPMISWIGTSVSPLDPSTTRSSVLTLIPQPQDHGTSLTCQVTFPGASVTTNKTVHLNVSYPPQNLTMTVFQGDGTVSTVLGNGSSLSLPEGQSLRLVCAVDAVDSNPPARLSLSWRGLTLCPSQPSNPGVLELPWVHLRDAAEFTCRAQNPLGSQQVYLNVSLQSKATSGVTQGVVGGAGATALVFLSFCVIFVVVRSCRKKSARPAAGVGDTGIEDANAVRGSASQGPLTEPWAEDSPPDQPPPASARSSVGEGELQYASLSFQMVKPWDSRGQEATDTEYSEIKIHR

[5] = test system: Trypanosoma cruzi; assay: Trypanosoma cruzi phosphomannomutase and mannose-1-phosphate guanylyltransferase assay; assay type: functional; conditions: 10 µM
[6] = biological target: T2, Arginase-2, mitochondrial (Homo sapiens) (UniProt P78540); assay: in vitro enzyme assay to detect the production of urea directly proportional to the activity of Arginase II; assay type: functional; conditions: 33.3 µM; also: in the data most compounds retested in dose-response had high values
T2 sequence (whole entry): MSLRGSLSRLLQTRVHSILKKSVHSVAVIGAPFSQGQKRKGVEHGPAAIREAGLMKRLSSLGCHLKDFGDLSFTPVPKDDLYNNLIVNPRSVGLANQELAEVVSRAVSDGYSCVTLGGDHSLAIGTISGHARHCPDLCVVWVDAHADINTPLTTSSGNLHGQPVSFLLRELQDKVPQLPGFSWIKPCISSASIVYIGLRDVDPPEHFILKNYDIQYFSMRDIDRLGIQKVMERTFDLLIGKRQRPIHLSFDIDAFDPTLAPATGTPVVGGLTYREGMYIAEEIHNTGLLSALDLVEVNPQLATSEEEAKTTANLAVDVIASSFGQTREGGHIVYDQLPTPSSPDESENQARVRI

[7] = biological target: T3, Proteasome subunit beta (Trypanosoma cruzi) (UniProt O96673); assay: Trypanosoma cruzi proteasome chymotrypsin-like activity (TcProtChymo) assay.; also: in the data most compounds retested in dose-response had high values; assay type: functional; conditions: 9.37 µM
T3 sequence (whole entry): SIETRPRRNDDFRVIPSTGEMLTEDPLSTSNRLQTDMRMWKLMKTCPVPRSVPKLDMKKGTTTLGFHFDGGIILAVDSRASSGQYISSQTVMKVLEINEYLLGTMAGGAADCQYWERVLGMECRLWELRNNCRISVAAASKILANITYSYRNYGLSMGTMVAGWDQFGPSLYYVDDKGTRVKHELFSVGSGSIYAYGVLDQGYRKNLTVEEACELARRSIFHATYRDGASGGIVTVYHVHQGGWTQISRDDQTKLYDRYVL

[8] = species on record: Homo sapiens; assay: To identify inhibition of the IFN signalling (Jak-Stat) pathway via expression of an eGFP reporter gene under the control of an IFN-stimulated response element (ISRE) containing MxA promoter.; assay type: functional; conditions: 30 µM
[9] = biological target: T4, Tyrosyl-tRNA synthetase, putative (Trypanosoma cruzi (strain CL Brener)) (UniProt Q4DSP6); assay: Trypanosoma cruzi tyrosyl tRNA synthetase (TcYRS) _High Tyrosine SOP; assay type: functional; conditions: 30 µM; also: in the data most compounds retested in dose-response had high values
T4 sequence (whole entry): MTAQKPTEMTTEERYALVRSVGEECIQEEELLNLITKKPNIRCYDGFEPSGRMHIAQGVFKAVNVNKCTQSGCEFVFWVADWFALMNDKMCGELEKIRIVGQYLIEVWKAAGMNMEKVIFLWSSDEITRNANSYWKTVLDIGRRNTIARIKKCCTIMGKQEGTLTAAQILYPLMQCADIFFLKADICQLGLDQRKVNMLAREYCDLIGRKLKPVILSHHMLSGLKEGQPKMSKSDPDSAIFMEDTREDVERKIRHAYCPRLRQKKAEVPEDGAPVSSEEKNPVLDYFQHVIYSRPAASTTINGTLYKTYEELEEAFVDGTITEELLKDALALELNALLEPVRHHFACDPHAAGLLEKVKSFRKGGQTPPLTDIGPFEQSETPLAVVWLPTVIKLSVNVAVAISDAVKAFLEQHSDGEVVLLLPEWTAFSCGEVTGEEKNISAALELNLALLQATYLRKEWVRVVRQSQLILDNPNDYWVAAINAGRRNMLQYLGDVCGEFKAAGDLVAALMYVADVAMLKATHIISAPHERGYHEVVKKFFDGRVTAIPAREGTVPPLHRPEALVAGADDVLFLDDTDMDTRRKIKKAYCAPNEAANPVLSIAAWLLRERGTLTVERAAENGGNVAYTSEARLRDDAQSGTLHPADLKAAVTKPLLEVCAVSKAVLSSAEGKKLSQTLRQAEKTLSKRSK

[10] = biological target: T4, Tyrosyl-tRNA synthetase, putative (Trypanosoma cruzi (strain CL Brener)); assay: Trypanosoma cruzi tyrosyl tRNA synthetase (TcYRS) SOP; assay type: functional; conditions: 30 µM
[11] = biological target: Chromo domain-containing protein 1 (Saccharomyces cerevisiae (strain ATCC 204508 / S288c) (Baker's yeast)) (UniProt P32657); assay: ScCHD-1 Enzyme Inhibition Assay; assay type: functional; conditions: 30 µM; also: in the data most compounds retested in dose-response had high values
Sequence of Chromo domain-containing protein 1 (Saccharomyces cerevisiae (strain ATCC 204508 / S288c) (Baker's yeast)) (P32657 whole entry, the tested form may be a part): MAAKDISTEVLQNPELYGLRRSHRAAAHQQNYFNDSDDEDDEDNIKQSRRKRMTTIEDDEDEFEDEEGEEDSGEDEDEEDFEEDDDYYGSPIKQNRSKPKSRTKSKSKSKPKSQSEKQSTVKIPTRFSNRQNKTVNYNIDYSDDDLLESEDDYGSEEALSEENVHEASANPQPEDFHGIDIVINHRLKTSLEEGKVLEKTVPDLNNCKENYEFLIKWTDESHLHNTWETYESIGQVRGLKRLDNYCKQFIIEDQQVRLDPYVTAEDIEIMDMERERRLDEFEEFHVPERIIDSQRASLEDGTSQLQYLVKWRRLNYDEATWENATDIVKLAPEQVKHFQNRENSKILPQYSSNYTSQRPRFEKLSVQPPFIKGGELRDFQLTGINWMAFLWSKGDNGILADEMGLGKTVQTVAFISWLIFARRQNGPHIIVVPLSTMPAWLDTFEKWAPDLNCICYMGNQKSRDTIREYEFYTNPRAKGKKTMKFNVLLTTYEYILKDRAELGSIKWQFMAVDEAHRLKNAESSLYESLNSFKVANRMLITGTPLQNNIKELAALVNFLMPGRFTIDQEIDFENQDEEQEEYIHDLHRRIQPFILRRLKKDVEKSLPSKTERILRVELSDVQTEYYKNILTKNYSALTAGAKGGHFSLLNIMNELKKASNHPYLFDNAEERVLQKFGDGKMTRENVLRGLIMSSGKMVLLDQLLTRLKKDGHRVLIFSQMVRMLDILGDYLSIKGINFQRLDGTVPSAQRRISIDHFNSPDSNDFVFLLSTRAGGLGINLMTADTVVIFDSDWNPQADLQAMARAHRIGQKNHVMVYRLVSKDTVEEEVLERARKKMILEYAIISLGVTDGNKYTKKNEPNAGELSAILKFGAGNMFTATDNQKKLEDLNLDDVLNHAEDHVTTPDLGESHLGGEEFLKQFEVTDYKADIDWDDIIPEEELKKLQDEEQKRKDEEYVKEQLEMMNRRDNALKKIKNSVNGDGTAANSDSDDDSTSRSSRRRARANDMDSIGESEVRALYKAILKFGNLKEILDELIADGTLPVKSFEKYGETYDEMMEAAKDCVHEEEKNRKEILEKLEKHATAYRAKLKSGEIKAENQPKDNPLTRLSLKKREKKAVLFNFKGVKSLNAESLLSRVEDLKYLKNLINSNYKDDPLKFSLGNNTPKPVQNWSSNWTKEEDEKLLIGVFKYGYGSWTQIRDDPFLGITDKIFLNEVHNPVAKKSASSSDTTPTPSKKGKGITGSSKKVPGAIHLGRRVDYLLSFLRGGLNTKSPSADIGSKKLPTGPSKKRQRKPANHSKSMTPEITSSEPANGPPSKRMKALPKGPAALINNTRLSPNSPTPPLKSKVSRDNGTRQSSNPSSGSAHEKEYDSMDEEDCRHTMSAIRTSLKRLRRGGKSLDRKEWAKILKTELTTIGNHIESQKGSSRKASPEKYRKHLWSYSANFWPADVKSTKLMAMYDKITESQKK

Sequence of Protein translocase subunit SecA (Escherichia coli (strain K12)) (P10408 whole entry): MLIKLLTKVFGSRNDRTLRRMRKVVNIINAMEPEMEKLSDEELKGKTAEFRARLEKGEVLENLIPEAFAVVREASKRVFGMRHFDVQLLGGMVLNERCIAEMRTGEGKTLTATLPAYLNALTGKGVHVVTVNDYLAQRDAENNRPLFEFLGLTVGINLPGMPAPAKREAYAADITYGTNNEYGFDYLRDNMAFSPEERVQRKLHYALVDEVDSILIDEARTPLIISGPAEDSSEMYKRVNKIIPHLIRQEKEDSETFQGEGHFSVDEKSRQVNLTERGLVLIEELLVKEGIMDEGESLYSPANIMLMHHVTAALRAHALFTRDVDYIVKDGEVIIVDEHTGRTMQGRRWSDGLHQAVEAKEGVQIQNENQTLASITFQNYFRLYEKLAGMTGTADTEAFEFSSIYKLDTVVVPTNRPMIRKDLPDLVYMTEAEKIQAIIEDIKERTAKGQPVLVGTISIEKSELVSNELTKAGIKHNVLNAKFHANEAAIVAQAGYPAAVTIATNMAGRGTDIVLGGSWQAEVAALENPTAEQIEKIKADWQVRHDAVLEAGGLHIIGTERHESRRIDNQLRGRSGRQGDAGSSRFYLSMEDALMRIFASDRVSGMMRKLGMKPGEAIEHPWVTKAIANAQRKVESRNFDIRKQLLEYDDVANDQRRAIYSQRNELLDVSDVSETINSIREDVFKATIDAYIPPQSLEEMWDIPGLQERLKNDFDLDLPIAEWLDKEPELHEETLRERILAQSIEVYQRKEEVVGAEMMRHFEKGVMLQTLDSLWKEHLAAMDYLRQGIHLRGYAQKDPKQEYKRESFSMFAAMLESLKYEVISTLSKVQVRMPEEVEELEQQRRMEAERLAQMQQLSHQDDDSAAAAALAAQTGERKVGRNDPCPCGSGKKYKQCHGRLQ

Row | Compound | Percent Effect [1] [%] | Percent Effect [2] [%] | Percent Effect [3] [%] | Percent Effect [4] [%] | Percent Effect [5] [%] | Percent Effect [6] [%] | Percent Effect [7] [%] | Percent Effect [8] [%] | Percent Effect [9] [%] | Percent Effect [10] [%] | Percent Effect [11] [%]
1 | O=C(c1ccc[nH]1)N1C[C@H]2CN(Cc3cccc(F)c3)C(=O)[C@H]2C1 | -2.55 | 13.5 | 9.65 | -6.44 | -2.05 | 6.05 | 20.3 | 13 | 0 | 7.69 | -2.96
2 | CCc1ncc2c(n1)CN(CC(=O)NCCOc1ccccc1)CC2 | -4.72 | 7.89 | -23.5 | -1.72 | 1.21 | -1.44 | -5.84 | -22.3 | 11.3 | 6.17 | 1.38
3 | COCC1c2nnn(CC3CC3)c2CCN1C(=O)c1cccc(F)c1 (stereo not given) | -5.76 | 0 | -4.62 | 0.968 | -4.59 | -0.248 | 3 | 10 | 5.38 | 6.17 | 1.63
4 | COc1cccc(-n2c(C)cc(C(=O)NS(C)(=O)=O)c2C)c1 | -2.83 | 20.2 | -2.25 | -3.1 | -4.63 | 2.28 | 2.21 | 8.44 | 6.4 | 13.9 | -5.99
5 | Cc1nc(CCCNC(=O)C2CC(=O)N(C3CC3)C2)sc1C (stereo not given) | 6.83 | 16.4 | -10.9 | 5.44 | 1.59 | -10.8 | 16.9 | 25.5 | 8.33 | 28.4 | 2.71
6 | O=C(c1cnccn1)N1CCN(Cc2ccncc2)c2ncccc2C1 | -1.27 | 0 | 2.52 | 4.53 | -1.54 | -20.2 | 2.73 | -10.5 | 2.08 | 2.5 | -3.2
7 | CCn1cnnc1CNC(=O)N1CCN(c2cccc(OC)c2)CC1 | -4.11 | 20.8 | -7.68 | 2.16 | -3.75 | -0.356 | 12.3 | 25.9 | 12.6 | 14.6 | -9.3
8 | COc1cccc(N2CCN(CC(O)c3cc(C)sc3C)CC2)c1 (stereo not given) | -4.6 | 20.3 | 6.95 | -1.22 | 2.77 | -2.55 | 5.62 | 19.5 | 15.1 | 22.1 | -16.3
9 | Cc1nc(CN2CCc3cncnc3C2)oc1C | -0.217 | 2.74 | -102 | 7.08 | 5.09 | 16.8 | 3.55 | 2.92 | 2.15 | 12.5 | -7.36
10 | COc1ncccc1C(=O)N1CCN(C(=O)Cc2ccccn2)CC1 | -1.65 | 21.5 | -6.89 | -0.0483 | 2.36 | -2.37 | 18 | 17.4 | 7.29 | 20.2 | -20.3
11 | Cc1noc(Cl)c1CCC(=O)N1CCN(c2ncccn2)CC1 | -1.95 | 10.5 | -1.41 | -4.66 | -11.1 | 5.75 | 7.02 | 21.6 | 5.42 | 13.6 | 1.74
12 | O=C(c1cnco1)N1C[C@@H]2CC[C@H](Oc3ccccc3F)[C@@H]2C1 | -8.63 | -6.76 | 3.39 | -7.43 | -3.16 | -2.09 | 3.74 | 25.5 | -4.3 | -9.09 | -6.6
13 | O=C(c1ccc(C2CCCO2)s1)N1CCN(c2ccccc2F)CC1 (stereo not given) | -2.34 | 16.2 | -2.01 | 21.1 | 3.67 | 30 | 14.1 | -6.24 | 5.82 | 14.6 | -4.16
14 | c1ccc(-c2nnc(CNCCn3cccn3)o2)cc1 | -3.18 | -10.1 | 1.44 | -1.76 | 1.79 | 3.04 | 1.72 | -4.79 | 6.4 | 8.86 | -8.2
15 | O=C(c1ccn(-c2ccccc2Cl)n1)N1CCSCC1 | -4.68 | 8.11 | 1.31 | 12.9 | -6.55 | 1.74 | 3.69 | 20.1 | 0 | 11.1 | -3.09
16 | O=C(c1ccc(Cl)c(Cl)c1)N1CCCC(n2cncn2)C1 (stereo not given) | -0.919 | 2.7 | -3.55 | 0.213 | -2.14 | 6.47 | -7 | 6.82 | 3.96 | 3.66 | 7.67
17 | Cc1cc(NC(=O)NCCc2cccs2)n(C)n1 | 0.534 | 4.17 | -1.97 | -7.64 | -8.65 | 4.42 | 23.3 | -9.88 | 0 | 5.13 | -0.833
18 | Cc1cnc(C(=O)N2CCCN(Cc3csc(C)n3)CC2)cn1 | -5.93 | 13.7 | -7.71 | 11.9 | 6.75 | 2 | 18.8 | -1.38 | 5.21 | 8.64 | -12.5
19 | Cc1nn(C)c(N(C)C)c1CNCc1cccc(CN(C)C(C)C)c1 | -3.75 | 13.5 | -10.9 | 25.4 | 3.03 | 10.7 | 9.87 | -7.67 | 5.38 | 21 | -8.38
20 | CC(C)Nc1nc(N2CCOCC2)nc2c1CN(Cc1ccoc1)CC2 | -4.76 | 5.33 | 12.8 | 1.46 | -1.97 | 6.76 | 7.84 | 8.61 | 7.45 | 16.7 | -3.95
